# Assay results: PubChem BioAssay (Tox21)
# Results filed as inconclusive are left out. Active and inactive are the calls of the source. Calls come from the whole dose curve; as a rule, active = well fitted activation curve with a large enough effect in the repeat runs; inconclusive = weak or mixed curves; inactive = flat fitted curve, though single readings scatter.
# Experiment: A CellTox Green Cytotoxicity Assay to monitor cytotoxicity in HepG2 cells - 32 hour (AID 1224883); note: nearly all actives have a fitted effect of over 50% in size
# Conditions: CellTox Green fluorescence; series mostly up to 76.8 µM; cytotoxicity increase: at the top concentration
# How it was run: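 Nonlytic assay: viable cells exclude the dye, so fluorescence scales with cell death. HepG2 at 600 cells/well, compounds added after 5 h, signal read across 40 h.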
# % is set by controls: 0 for no effect and ±100 for the full control effect; potency is the fitted concentration of half-maximal effect.
Compound,cytotoxicity increase,Potency
NC(=O)NS(=O)(=O)c1ccc(N)cc1,-3.27% [at 35.3 µM] (inactive),–
C[C@@H]1C[C@H]2[C@@H]3CCC4=CC(=O)C=C[C@]4(C)[C@@]3(Cl)[C@@H](O)C[C@]2(C)[C@@]1(OC(=O)c1ccco1)C(=O)CCl,6.85% [at 35.3 µM] (inactive),–
O=C(N/N=C/c1ccccc1O)c1ccncc1,10.5% [at 35.3 µM] (inactive),–
O=C(Nc1cccc([N+](=O)[O-])c1)c1cc2ccccc2cc1O,-0.295% (inactive),–
C/C(=C(/OCCOc1ccc(Cl)cc1)c1ccc(Cl)cc1Cl)n1ccnc1,-0.138% [at 35.3 µM] (inactive),–
CN(C)c1ccc(C2(c3ccc(N(C)C)cc3)OC(=O)c3cc(N(C)C)ccc32)cc1,-6.57% (inactive),–
Cn1cc(C(=O)[C@@H]2CCc3nc[nH]c3C2)c2ccccc21,0.747% [at 35.3 µM] (inactive),–
Clc1ccc(C(Cn2ccnc2)OCc2ccc(Sc3ccccc3)cc2)c(Cl)c1 (stereo unspecified),-0.0105% [at 35.3 µM] (inactive),–
NNc1nc(-c2ccc([N+](=O)[O-])cc2)cs1,-14.3% (inactive),–
CCCCCOC(=O)CCCC,-16.3% (inactive),–
CC1=C(C(=O)OC(C)C)C(c2cccc([N+](=O)[O-])c2)C(C(=O)OC2CN(C(c3ccccc3)c3ccccc3)C2)=C(N)N1 (stereo unspecified),–,23.9 µM (active)
CCC(N)(CO)CO,5.66% (inactive),–
Cc1cccc(S(=O)(=O)O)c1C,-0.78% (inactive),–
CCCC1O[C@@H]2C[C@H]3[C@@H]4CCC5=CC(=O)C=C[C@]5(C)[C@H]4[C@@H](O)C[C@]3(C)[C@]2(C(=O)CO)O1 (stereo partly specified),23.2% (inactive),–
Nc1ccccc1O,-3.74% (inactive),–
C=CC(=O)OCC(CO)(COC(=O)C=C)COC(=O)C=C,–,9.81 µM (active)
O=C(NOCC1CC1)c1ccc(F)c(F)c1Nc1ccc(I)cc1Cl,–,0.0849 µM (active)
Cc1ccc2oc(CN(Cc3ccccc3)C(=O)Nc3c(F)cc(F)cc3F)c(-c3ccc(Cl)cc3)c2c1,-0.798% (inactive),–

Compound,cytotoxicity increase,Potency
Cc1cc(C2CCCCC2)n(O)c(=O)c1,27.1% [at 35.3 µM] (inactive),–
O=C(O)c1c(Cl)cccc1Cl,-4.15% (inactive),–
CN(C/C=C/C#CC(C)(C)C)Cc1cccc2ccccc12,-7.43% [at 35.3 µM] (inactive),–
Clc1ccc2n[nH]nc2c1,0.734% (inactive),–
CC(=O)OCC(C)OC(C)=O (stereo unspecified),-9.76% (inactive),–
CCN(C(=O)N(CC)c1ccccc1)c1ccccc1,16.2% (inactive),–
C1CCCC1,2.1% (inactive),–
Nc1ccc2cc(S(=O)(=O)O)cc(O)c2c1N=Nc1ccccc1C(F)(F)F,-20.5% (inactive),–
CSc1cnc(C)cn1,–,63.3 µM (active)
CCN1/C(=C/C=C/c2sc3ccccc3[n+]2CC)Sc2ccccc21,–,1.17 µM (active)
CSc1ccc(/C=C2/C(C)=C(CC(=O)O)c3cc(F)ccc32)cc1,0.778% [at 35.3 µM] (inactive),–
CCN(CCC#N)c1ccc(N=Nc2c(Cl)cc([N+](=O)[O-])cc2Cl)cc1,-34.7% (inactive),–
Cc1ccc(-n2nc(C(C)(C)C)cc2NC(=O)Nc2ccc(OCCN3CCOCC3)c3ccccc23)cc1,-3.24% [at 35.3 µM] (inactive),–
CCOC(=O)/C=C(C)/C=C/C=C(C)/C=C/c1c(C)cc(OC)c(C)c1C,-9.82% [at 35.3 µM] (inactive),–
Cc1onc(-c2c(Cl)cccc2Cl)c1C(=O)N[C@@H]1C(=O)N2[C@@H]1SC(C)(C)[C@@H]2C(=O)O,-7.1% [at 35.3 µM] (inactive),–
CCN(Cc1cccnc1)C(=O)c1cccc(Cl)c1[C@]1(C)C(=O)N(Cc2ccc(OC)cc2OC)c2ccc(Cl)cc21,2.36% (inactive),–
CC(C)(C)C(=O)OCOC(=O)[C@@H]1N2C(=O)[C@@H](NC(=O)[C@H](N)c3ccccc3)[C@H]2SC1(C)C,-0.515% [at 35.3 µM] (inactive),–
CCOC(=O)O[C@H](C)OC(=O)c1ccc2c(c1)cc(C(=O)NC1CCN(C(C)C)CC1)n2Cc1cc(-c2ccc(Cl)s2)on1,–,11.5 µM (active)
